# Compound activity from PubChem BioAssay.
# D1 antag: Antagonist of Human D 1 Dopamine Receptor: qHTS. 360,000 compounds, 3.2% hits. HEK293 TREx D1 cells, calcium flux, dopamine EC80; hits give low values. activity change, negative = inhibition, % at 10 µM; in the data active means activity change below about -30%; further: on the % scale 0 is the no-effect control and ±100 the full control effect
# Target sequence (P21728 whole entry, looked up): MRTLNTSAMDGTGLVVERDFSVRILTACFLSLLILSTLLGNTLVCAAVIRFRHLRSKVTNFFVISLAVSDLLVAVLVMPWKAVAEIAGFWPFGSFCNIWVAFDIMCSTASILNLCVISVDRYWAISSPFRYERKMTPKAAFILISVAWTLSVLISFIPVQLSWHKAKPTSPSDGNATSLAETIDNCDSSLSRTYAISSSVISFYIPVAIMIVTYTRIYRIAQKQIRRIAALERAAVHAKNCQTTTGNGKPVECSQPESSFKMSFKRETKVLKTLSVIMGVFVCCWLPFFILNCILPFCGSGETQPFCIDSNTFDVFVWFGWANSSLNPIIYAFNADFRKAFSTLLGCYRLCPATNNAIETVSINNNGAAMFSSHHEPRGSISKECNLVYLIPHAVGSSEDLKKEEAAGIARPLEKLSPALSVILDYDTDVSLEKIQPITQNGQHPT
#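 Antagonism measured as reduced calcium response to an EC80 dopamine addition following 180 s compound pre-read; cells were inducible HEK293 Trex D1 plated overnight at 30 C, read kinetically at 1 cycle/sec.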
# TRHR enhancer: qHTS for Small Molecule Agonists and Allosteric Enhancers of Human TRH Receptor: Primary Screen for Enhancers | TRHR cells, fluo-8 calcium fluorescence, EC20 TRH enhancement | enhancement, % at 2 µM | 360,000 compounds, 0.66% hits; in the data active means enhancement above about 30%; further: 0% is about no effect
#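 TRHR-expressing cells loaded with fluo-8 calcium dye were read kinetically (ex 480/em 530) during compound addition, then stimulated with an EC20 of TRH (10 nM final). Enhancement of the Gq-mediated intracellular calcium response was scored.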
# D1 potentiator: Potentiators of Human D1 Dopamine Receptor: qHTS. HEK293 TREx D1 cells, calcium flux, dopamine EC20 potentiation. potentiation, % at 10 µM. 360,000 compounds, 0.036% hits. AID 504651, 2011; in the data active means potentiation above about 30%; further: 0% is about no effect
# D1 ag: Allosteric Agonists of the Human D1 Dopamine Receptor: qHTS. D(1A) dopamine receptor (Homo sapiens), P21728. HEK293 T-REx D1 cells, calcium flux, agonist mode. activation, % at 2 µM. 360,000 compounds, 1% hits. AID 504660, 2011; further: 0% is about no effect
#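 Tetracycline-induced HEK293 TREx D1 cells, force-coupled to calcium signalling, were dye-loaded with a no-wash calcium kit. Compound was pin-added after a 10 s baseline. Fluorescence was read kinetically at 1 cycle/s for 180 s, with calcium rises flagged as agonism.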
# TRHR agonist: qHTS for Small Molecule Agonists and Allosteric Enhancers of Human TRH Receptor: Primary Screen for Agonists. 360,000 compounds, 0.18% hits. Thyrotropin-releasing hormone receptor (Homo sapiens), P34981. activation, % at 2 µM. TRHR cells, calcium flux fluo-8, FDSS agonist mode; further: 0% is about no effect
#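 Agonist-mode FDSS calcium read (Ex 480/Em 530, 1 s cycles) in 1536-well TRHR cells with fluo-8 dye, after 10-cycle baseline and 23 nL compound addition; TRH at EC20 (10 nM final) added afterwards for the enhancer phase.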
# * marks the source's active call; other numbers are inactive results; nt = no result given; ! = a repeat was not active. Shown are actives, neighbours in structure and some others; about 4.7% of the full set was active somewhere. Unless noted, no stated cut-off is given here; in the data, active means activation above about 30%; inactive means the rest.
SMILES,D1 antag,TRHR enhancer,D1 potentiator,D1 ag,TRHR agonist
C=Cc1ccc(Cn2c(C(=O)O)c(CNCc3cc(OC)ccc3OC)c3ccc(C)cc32)cc1,-11,3,0,-1,0
COc1ccc(-c2cc3nc(C)c(CCC(=O)Nc4cccc(C(F)(F)F)c4)c(C)n3n2)c(OC)c1,-20,32*,-2,0,0
CCN1CCN(c2cc3c(cc2F)c(=O)c(S(=O)(=O)c2cc(C)cc(C)c2)cn3CC)CC1,-12,6,0,-2,0
CSc1ccc(/C=C(/NC(=O)c2ccco2)C(=O)N2CCCCC2)cc1,6,0,-1,2,1
CCOC(=O)C1(Cc2cccc(OC)c2)CCN(Cc2ccc3c(c2)OCCO3)CC1,-19,-2,-1,15,0
Cc1cc(C)c2c(=O)n(CC(=O)Nc3ccc(Br)c(C)c3)sc2n1,-49*,3,-21,17,1
Clc1ccc(OCc2nnc(SCc3nnc(-c4ccccc4)o3)o2)c(Cl)c1,-18,13,-2,35*,0
CCCCN1CCCc2cc(CN(CCCN3CCOCC3)C(=O)Nc3ccc(CC)cc3)ccc21,13,0,-1,2,0
COc1cccc(C(=O)NC2CC3CCC(C2)N3Cc2ccccc2)c1 (stereo not drawn),-49*,-3,0,7,0
COc1ccc(/C=C/C(=O)NC(=S)NCC2CCCO2)cc1 (stereo not drawn),-48*,-6,-18,5,1
CCCCc1cc(=O)oc2c(CN3CCCC3)c(O)c(Cl)cc12,-33*,6,0,4,0
CSc1nnc(C)c(/C=C/Nc2ccc(C)cc2)n1,-5,0,-2,46*,29
O=C1CN(C(=O)c2ccc(S(=O)(=O)N3CCCC3)cc2)C(c2ccccc2)c2cc(Br)ccc2N1 (stereo not drawn),3,0,1,6,1
COc1ccc(OC)c(CNS(=O)(=O)c2c(C(=O)N3CCCCCC3)c(C)n(C)c2C)c1,7,-9,-4,3,0
CC(C)NC(=O)C1CCCN(S(=O)(=O)c2cccc3nonc23)C1 (stereo not drawn),13,2,-7,0,0
S=c1[nH]nc(Nc2cccc3ccccc23)s1,-33*,-2,3,2,-2
COc1ccc(CCNC(=O)C2CCC(C(C)(C)C)CC2)cc1OC (stereo not drawn),-63*,8,-15,5,0
CCCn1nnnc1-c1ccc(Cl)cc1,5,5,5,0,0
Cn1nc(-c2ccccc2F)c2cc(C(=O)N3CCN(c4ccccc4F)CC3)sc21,-16,-9,-1,9,1
Cc1ccccc1Cn1cc(CCC(=O)NCc2cccc(Br)c2)c2ccccc21,-13,3,-3,18,-2
Cc1ccccc1OCc1ccc(-c2nc(C#N)c(NCCCN(C)C)o2)o1,-22,6,-1,44*,0
O=C(CN1CCc2ccccc2C1)N1CCN(S(=O)(=O)c2ccccc2)CC1,-35*,-3,-6,3,-1
Cc1cc(=O)[nH]c(N2CCCNCC2)n1,12,5,-1,7,0
COc1cccc(C(=O)Oc2c(Br)cc(Br)cc2/C=N/NC(=O)c2cc(C)[nH]n2)c1,-32*,-6,-3,10,2
COc1ccc2nc(SCC(=O)N3CC(=O)Nc4ccccc43)c(C#N)cc2c1,-30*,-9,-3,32*,9
SMILES,D1 antag,TRHR enhancer,D1 potentiator,D1 ag,TRHR agonist
Cc1ccc(OCC(=O)NCC2(N3CCN(C)CC3)CCCCC2)cc1,9,-1,0,20,1
COc1cc(-c2nc(C(N)=O)c3c(n2)n(-c2cccc(C)c2)c(=O)n3C)cc(OC)c1OC,14,-2,0,1,0
COc1ccc(NC(=O)CSc2nc(-c3ccco3)cc(C(F)(F)F)n2)cc1OC,-30*,-3,-2,12,-1
Cc1n[nH]c(C)c1S(=O)(=O)N1CCCC(C(=O)N2CCN(c3ccc(Cl)cc3)CC2)C1 (stereo not drawn),-48*,6,-7,19,0
Cc1ccccc1NC(=O)c1c(C)oc2ccc(O)c(CN3CCCC(C)C3)c12 (stereo not drawn),14,-6,-2,-1,0
COc1cccc(NC(=O)C2CCCN(S(=O)(=O)c3c(C)[nH]c(=O)[nH]c3=O)C2)c1 (stereo not drawn),1,-6,6,0,0
O=C(Cn1c(=O)oc2cc(S(=O)(=O)N3CCCCC3)ccc21)NCc1ccc(F)cc1,-37*,5,-4,41*,0
Cc1cc(C(=O)N2CCN(c3cccc(C)c3C)CC2)c2c(C)nn(-c3ccccc3)c2n1,-1,-4,0,3,1
COc1ccc(CCNC(=O)c2ccc(CS(=O)(=O)c3ccc(C)cc3)o2)cc1OC,-31*!,-6,1,8,-1
O=C(CC1CCCCC1)Nc1nc2ccccc2s1,-9,36*,3,6,1
CC1=C(C)CC(C(=O)NCc2ccccn2)C(C(=O)O)C1 (stereo not drawn),-91*,3,-4,3,1
O=C(NCCCN1CCCCC1)c1ccc2c(=O)n(CCc3ccccc3)c(=O)[nH]c2c1,-46*,1,-8,1,1
Cc1cc(Cl)ccc1NS(=O)(=O)c1cc2[nH]c(=O)c(=O)[nH]c2cc1C,-10,3,2,-1,0
O=C(NCc1ccccc1OC(F)(F)F)C1CCC(=O)N(C2CC2)C1 (stereo not drawn),-3,2,-3,6,1
COc1ccc(C(CNC(=O)c2cccc(NS(=O)(=O)c3ccccc3)c2)N(C)C)cc1 (stereo not drawn),-8,-2,-7,3,0
COc1ccc(C(=O)c2sc3nc(-c4ccc(OC)cc4)ccc3c2N)cc1,-8,3,-6,61*,13
Cc1nnc(N2CCCC(C(=O)NCCc3ccc(Cl)cc3)C2)c2nn(-c3ccccc3)c(C)c12 (stereo not drawn),16,-5,1,2,-1
CC(C)(C)c1ccc(C(=O)NNC(=O)c2cccc(-n3cnnn3)c2)cc1,-6,4,0,3,0
Cc1ccc(C(=O)N2c3nc(-c4ccco4)nn3C3(CCCCC3)[C@@H]3CCCC[C@@H]32)cc1,12,0,1,-1,-1
O=C(Nc1cccc(NC(=O)c2cccc([N+](=O)[O-])c2)n1)c1cccc([N+](=O)[O-])c1,-34*,-7,-9,4,0
CCOC(=O)c1ccc(NC(=O)CC2S/C(=N/N=C/c3c[nH]c4ccccc34)NC2=O)cc1 (stereo not drawn),-36*,5,2,1,0
